Reference: PubChem BioAssay (NCI)
Compounds without any hit were thinned out: in the full panel of roughly 79,000, 15% have a hit. Values without a mark were called inactive. The source made the active and inactive calls. No stated cut-off is given here; in the data, active means growth inhibition above about 70%; inactive means the rest.

Key:
[1] = NCI Yeast Anticancer Drug Screen. Data for the rad50 strain (AID 155);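 further: 0% = growth of vehicle-only cultures of the same strain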; settings: S. cerevisiae rad50 strain growth inhibition, hits give high values
Outline: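 Cells are treated with compound, grown, and their growth is then scored against vehicle-only cultures of the same repair-deficient yeast strain.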

[2] = NCI Yeast Anticancer Drug Screen. Data for the mec2-1 strain (AID 157); settings: S. cerevisiae mec2-1 strain, hits give high values
Outline: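 Using mec2-1 yeast: add compound, measure growth, express inhibition versus vehicle-treated cultures.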

[3] = NCI Yeast Anticancer Drug Screen. Data for the sgs1 mgt1 strain (AID 161);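 further: 0% = growth of cultures given vehicle only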; settings: S. cerevisiae sgs1 mgt1 strain, hits give high values
Outline: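 Yeast cells carrying a defined DNA-repair defect were exposed to test compounds. Growth inhibition was measured relative to vehicle-treated controls.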

[4] = NCI Yeast Anticancer Drug Screen. Data for the cln2 rad14 strain (AID 165);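 further: 0% = growth equal to vehicle treated cultures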; settings: S. cerevisiae cln2 rad14 strain, hits give high values
Outline: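 Yeast strain cln2 rad14, bearing defects in cell cycle control and DNA repair, serves as the test system; values reflect growth inhibition compared with vehicle.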

[5] = NCI Yeast Anticancer Drug Screen. Data for the bub3 strain (AID 167); settings: S. cerevisiae bub3 mutant strain, hits give high values
Outline: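 Part of a panel of yeast mutants defective in DNA damage repair or cell cycle regulation. Each strain is grown with compound, and inhibition is calculated relative to solvent-treated cultures.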

[6] = NCI Yeast Anticancer Drug Screen. Data for the mlh1 rad18 strain (AID 175); settings: S. cerevisiae mlh1 rad18 strain growth inhibition, hits give high values
Outline: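 Steps: expose repair-defective yeast to compound; measure growth; express inhibition against vehicle-treated controls.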

[7] = at 5.0 µM (retest, dose inferred, filed as 0.5)
[8] = at 50.0 µM (retest, dose inferred, filed as 5.0)

SMILES | growth inhibition [1, 7] | growth inhibition [1, 8] | growth inhibition ([1]; at 50.0 µM) | growth inhibition [2, 7] | growth inhibition [2, 8] | growth inhibition ([2]; at 50.0 µM) | growth inhibition [3, 7] | growth inhibition [3, 8] | growth inhibition ([3]; at 50.0 µM) | growth inhibition [4, 7] | growth inhibition [4, 8] | growth inhibition ([4]; at 50.0 µM) | growth inhibition [5, 7] | growth inhibition [5, 8] | growth inhibition ([5]; at 50.0 µM) | growth inhibition [6, 7] | growth inhibition [6, 8] | growth inhibition ([6]; at 50.0 µM)
Cc1ccc(NC(=O)CCC(=O)CC(=O)C(C)(C)C)cc1C | 16% | 7% | 1.1% | 2% | -2% | -14.3% | 13% | 3% | -13.8% | -5% | 4% | 34.8% | -6% | 3% | -7.9% | -2% | -4% | -15.7%
Clc1ccc(C2=CCCc3ccccc32)cc1 | -3% | 1% | 91.1% (active) | 6% | -4% | 96.2% (active) | -14% | 7% | 95.8% (active) | 5% | -19% | 95.7% (active) | 6% | -2% | 88.5% (active) | -2% | 3% | 96.5% (active)
CN1CCCCC1c1cc2c3ccccc3ccn2c1-c1ccccc1 (configuration not stated) | 71% (active) | 95% (active) | 96.5% (active) | 62% | 99% (active) | 98.3% (active) | 75% (active) | 94% (active) | 98.7% (active) | -7% | 92% (active) | 94.8% (active) | 9% | 96% (active) | 98.4% (active) | 69% | 92% (active) | 98.5% (active)
N#CC1C2CCC3(CC2CCN1C(=O)c1ccccc1)OCCO3 (configuration not stated) | -1% | 59% | 32.5% | -1% | 76% (active) | 72.2% (active) | -6% | 60% | 43% | -7% | 78% (active) | 71.8% (active) | 12% | 82% (active) | 82.8% (active) | -7% | 77% (active) | 60.9%
COc1c(O)cc(C=O)cc1[N+](=O)[O-] | -7% | 14% | 7.3% | 1% | 12% | 2.15% | -1% | 11% | 40.3% | 4% | 20% | 69.2% | -1% | 1% | -9.85% | -4% | 14% | 8.1%
Cc1ccc(O)c(C(c2cc(C)ccc2O)c2cc([N+](=O)[O-])ccc2O)c1 | 23% | 97% (active) | 90.9% (active) | 7% | 99% (active) | 93.1% (active) | 17% | 99% (active) | 40.5% | 17% | 99% (active) | 90.8% (active) | 5% | 99% (active) | 91.8% (active) | 24% | 97% (active) | 91.3% (active)
Clc1ccc(CN2COc3c(ccc4cccnc34)C2)cc1 | 1% | 36% | 97.1% (active) | -2% | 65% | 64.5% | -1% | 97% (active) | 99.4% (active) | 1% | 97% (active) | 77.5% (active) | -4% | 85% (active) | 77.5% (active) | 2% | 95% (active) | 93% (active)
NC(C(=O)O)C1=CCCCCC1 (configuration not stated) | 2% | -6% | 49.5% | 20% | 66% | 13.8% | 6% | -1% | 9.35% | 12% | 54% | -6.65% | 63% | 98% (active) | -5.95% | -3% | -4% | 15.4%
CC(C)(C)C(=O)OC(N)/C=C/c1ccccc1 (configuration not stated) | 21% | 24% | 1.75% | 15% | 16% | -10.2% | 13% | -36% | 78.8% (active) | 14% | -52% | 36.7% | 7% | -24% | 82.7% (active) | 23% | 24% | -19.9%
